# Rows were chosen to be rich in hits. Some 12% of all compounds tested hit in one or more screens of this group.
# HP1b chromo inh: HP1-beta chromodomain-methylated histone interaction inhibition | P83916 | AlphaScreen HP1-beta / biotin-H3K9me3 peptide binding | Potency, µM (top dose mostly 114 µM), without a hit: top-dose activity change, negative = inhibition, hits mostly inhibitors | 390,000 tested, 0.56% active | AID 540317; further: potency means the concentration at half of the fitted maximal effect; nearly all actives have a fitted effect of over 70% in size
# Target sequence (P83916 whole entry, looked up): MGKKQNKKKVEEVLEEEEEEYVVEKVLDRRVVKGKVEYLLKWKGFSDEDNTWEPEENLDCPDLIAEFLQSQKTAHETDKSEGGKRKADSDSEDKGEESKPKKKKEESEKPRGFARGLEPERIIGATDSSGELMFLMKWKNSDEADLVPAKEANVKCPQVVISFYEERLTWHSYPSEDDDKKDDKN
#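 Compound inhibition of the preformed complex between 50 nM HP1-beta and 50 nM biotinylated H3K9me3 peptide was read by AlphaScreen. Buffer was PBS pH 7.4 with 0.01% Tween-20. Incubations ran 30 min at room temperature, with 10 ug/mL donor/acceptor beads.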
# PLK1 PBD inh: PLK1 (human) polo-box domain binding inhibition. Plk1 PBD binding of FITC phosphopeptide, fluorescence polarization. 360,000 tested, 2.8% active. P53350. Potency, µM, for inactives: max response, negative = inhibition, usual class: inhibitors; further: potency means the concentration at half of the fitted maximal effect; series mostly up to about 57 µM; on the % scale 0 is the no-effect control and ±100 the full control effect; nearly all actives have a fitted effect of over 65% in size
# Target sequence (P53350 whole entry, looked up, the tested form may be a part): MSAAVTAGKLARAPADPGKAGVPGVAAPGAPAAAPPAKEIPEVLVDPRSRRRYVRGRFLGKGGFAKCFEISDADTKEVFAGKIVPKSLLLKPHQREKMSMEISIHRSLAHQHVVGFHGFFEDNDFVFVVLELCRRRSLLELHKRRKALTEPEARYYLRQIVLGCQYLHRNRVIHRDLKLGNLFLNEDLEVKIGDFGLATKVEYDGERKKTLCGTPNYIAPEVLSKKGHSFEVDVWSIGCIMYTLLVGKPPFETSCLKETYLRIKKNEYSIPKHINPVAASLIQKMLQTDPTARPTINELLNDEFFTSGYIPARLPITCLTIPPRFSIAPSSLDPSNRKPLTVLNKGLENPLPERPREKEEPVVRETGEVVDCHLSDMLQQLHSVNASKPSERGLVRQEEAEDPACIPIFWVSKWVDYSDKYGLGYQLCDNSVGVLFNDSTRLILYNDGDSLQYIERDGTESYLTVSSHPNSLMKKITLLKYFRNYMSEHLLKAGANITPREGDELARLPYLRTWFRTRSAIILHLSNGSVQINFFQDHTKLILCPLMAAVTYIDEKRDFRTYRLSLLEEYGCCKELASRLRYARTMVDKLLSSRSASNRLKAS
# G9a block: G9a (human) methyltransferase inhibition; 350,000 tested, 8.8% active; G9a H3K9 monomethylation, AlphaScreen, 2 h; Potency, µM (highest dose often 102 µM), for the others: at the highest dose activity, negative = inhibition, actives largely listed as inhibitors; Q96KQ7; further: potency means the concentration at half of the fitted maximal effect; on the % scale 0 is the no-effect control and ±100 the full control effect; nearly all actives have a fitted effect of over 75% in size
#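 Signal arises when biotinylated H3K9 peptide, once monomethylated, bridges streptavidin donor and antibody-captured acceptor beads. Enzyme at 20 nM was preincubated 15 min with test compounds; peptide 500 nM and SAM 20 uM then reacted for 2 h.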
# PI5P4Ka inh: blocks human PI5P4K alpha kinase activity | AID 652105 | 330,000 tested, 1.2% active | max response, % | P48426 | PI5P4Kalpha enzyme, ADP-Glo luminescence, 60 min; active compounds read low; active means max response of -50% or lower; inconclusive means between -30% and -50%; inactive means -30% or higher; further: value at the top dose of about 77 µM; on the % scale 0 is the no-effect control and ±100 the full control effect
#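 Enzyme plus substrate dispensed, test compounds pinned in, then ATP (5 microM final) added. After 60 min at RT, ADP-Glo reagent 1 for 45 min and reagent 2 for 30 min preceded luminescence imaging.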
# JMJD2A Tudor inh: inhibitors of human JMJD2A Tudor domain; AlphaScreen JMJD2A-Tudor / H3K4me3 peptide binding; Potency, µM (highest dose often 114 µM), inactives show at the top dose activity change, negative = inhibition, hits mostly inhibitors; 390,000 tested, 4.4% active; further: potency means the concentration at half of the fitted maximal effect; on the % scale 0 is the no-effect control and ±100 the full control effect; nearly all actives have a fitted effect of over 50% in size
# BAZ2B block: inhibitors of human BAZ2B bromodomain. Q9UIF8. AlphaScreen BAZ2B-H3K14Ac peptide displacement. Potency, µM (series often up to 114 µM), for inactives: top-dose activity change, negative = inhibition, actives largely listed as inhibitors. 360,000 tested, 4.4% active; further: potency means the concentration at half of the fitted maximal effect; on the % scale 0 is the no-effect control and ±100 the full control effect; nearly all actives have a fitted effect of over 60% in size
#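 Compounds, titrated to a top concentration of 110 uM, were incubated 30 min at room temperature with preformed BAZ2B/acetyl-K14 H3 peptide complex (50 nM each). Proximity signal was measured by AlphaScreen after 20 min with beads.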
# The depositor's hits bear a star; ? = inconclusive; · = no result shown; [ ] = remark or other dose. Unless noted, the call rests on the fitted dose curve; in most records, active means well fitted curve in the direction sought with a large enough effect; inconclusive means small, poorly fitted or top-dose-only effect, or another doubt; inactive means no such curve, though single readings can be large; an effect the other way counts as inactive or inconclusive.
SMILES,HP1b chromo inh,PLK1 PBD inh,G9a block,PI5P4Ka inh,JMJD2A Tudor inh,BAZ2B block
Cc1c(S(=O)(=O)Nc2cccc3ccccc23)c(=O)n(C)c(=O)n1C,10.8%,0.3%,-5.9%,5.4,-20.9%,5.0%
Cc1ccc(NC(=O)C(=O)NNC(=O)c2ccccc2C)cc1Cl,41.9%,-4.2%,33.8%[0.501 µM],8.3,-12.3%,-3.6%
Clc1cccc(N/N=C/c2ccncc2)c1,3.3%,-14.0%,?,9.4,?,-32.0%
Fc1ccc(-n2c(=S)[nH]c3cccnc32)cc1,70.8µM*,11.9µM*,·,-1.2,15.8µM*,4.6%
CC1(C)Cc2ccccc2C(CSc2ccccc2C(=O)O)=N1,-38.9%,-16.6%,·,-15.5,56.2µM*,50.1µM*
Cc1ccc(S(=O)(=O)NCCc2ccc(S(N)(=O)=O)cc2)cc1,54.2%,-10.9%,14.1µM*,-6.4,21.1%,2.1%
N#Cc1c(C(F)(F)F)cc(-c2cccc(Cl)c2)[nH]c1=O,97.7%,21.2µM*,20.4%[59 µM],-2.2,?,25.5%
CCN1CCn2c3c(c4cc(Br)ccc42)CCCC31 (configuration not stated),-6.9%,-2.2%,·,4.8,-35.1%,·
Cc1ccc(C2/C(=C(\O)c3cnn(-c4ccccc4)c3C)C(=O)C(=O)N2CCN(C)C)o1 (configuration not stated),53.0%,-16.0%,-31.7%[59 µM],2.2,-8.9%[11.4 µM],-23.5%
COc1cc(NC(C)=O)c2ncccc2c1Br,·,-10.3%,·,-6.1,·,·
CCCn1nnnc1NC(=O)c1ccc(C)cc1Cl,41.4%,-7.1%,22.4µM*,-1.7,?,56.2µM*
CCCCCCCCNCCS(=O)(=O)NN1CCOCC1,42.0%,7.52µM*,·,-68.6*,-4.8%,·
COc1ccccc1C(=O)N/C(=C\c1cn(S(=O)(=O)N(C)C)c2ccccc12)C(=O)N1CCN(C)CC1,·,4.2%,·,-2.6,·,·
CSc1ccc(C2c3c(-c4ccccc4O)n[nH]c3C(=O)N2Cc2ccncc2)cc1 (configuration not stated),11.0%,·,-10.8%[59 µM],·,?,?
c1cc2c(cc1CNc1ccc(N3CCOCC3)cc1)OCO2,?,·,·,·,50.1µM*,·
O=C(Nc1ccccc1)c1cccc(C(=O)Nc2ccccc2)n1,32.1%,-0.8%,-12.4%[12.7 µM],6.2,-8.3%,-16.9%
CC(=O)c1ccc(OC(C)C(=O)OCC(=O)NCCc2ccccc2)cc1 (configuration not stated),16.6%,-2.1%,-6.6%[12.7 µM],-12.3,-11.3%,10.3%
O=C(CSc1nc(=O)n2ccccc2n1)Nc1cccc2ccccc12,14.9%,-26.8%,50.1µM*,-0.8,?,-2.2%
Cc1cc(Cl)cc(Br)c1OCCCNCC(C)O (configuration not stated),46.6%,-2.9%,2.7%,3.7,2.8%,-17.4%
CCC1CN(C(=O)N2CCC(C(=O)NCc3cc(OC)c(OC)c(OC)c3)CC2)c2ccccc2O1 (configuration not stated),63.4%,-8.6%,27.0%,2.7,-13.7%,-16.9%
CC(=O)Nc1ccc2c(c1)CCc1ccccc1-2,17.6%,1.7%,-1.1%,-0.9,-12.6%,0.1%
COc1ccccc1N1CCN(/N=C/c2cc(OC)c(O)c(OC)c2)CC1,-41.4%,10.7%,12.6µM*,-0.2,89.1µM*,?
O=C(CCS(=O)(=O)c1cc(Br)cc2c1N(C(=O)C1CC1)CC2)Nc1ccc(F)cc1,19.5%,·,-16.5%[59 µM],·,-15.8%,-5.7%
COc1cccc(Cn2c(NCc3ccc(C)cc3)nc3c2c(=O)n(C)c(=O)n3C)c1,30.7%,·,10.4%[59 µM],·,2.1%,1.9%
CC(C)CSc1n[nH]c(=S)s1,28.2µM*,7.52µM*,1.78µM*,-51.7*,8.91µM*,50.1µM*
SMILES,HP1b chromo inh,PLK1 PBD inh,G9a block,PI5P4Ka inh,JMJD2A Tudor inh,BAZ2B block
CCOC(=O)C1=C(O)/C(=C/c2ccc(-c3ccccc3C(=O)O)o2)SC1=Nc1ccc(OC)cc1,8.6%,-8.3%,-27.6%[12.7 µM],-54.7*,-23.4%,4.7%
Cc1ccc(-c2nc3cccc(C)n3c2Nc2ccc3c(c2)OCO3)o1,?,·,17.8µM*,·,39.8µM*,28.2µM*
COCCN=c1scc(-c2ccc3c(c2)NC(=O)CO3)n1/N=C(\C)c1ccc(O)cc1,?,-4.7%,·,-3.1,22.4µM*,28.2µM*
Cc1cccc(-n2cc[nH]c2=S)c1C,34.9%,-21.2%,1.78µM*,-6.1,39.8µM*,-5.8%
CC1(C)C2CCC(C2)C1(C)NC(=O)CNCc1cccs1 (configuration not stated),?,-8.3%,11.2µM*,-5.9,25.1µM*,·
NC(=O)CCCSc1nc2ccccc2[nH]1,40.4%,2.0%,5.5%,1.9,2.1%,1.0%
O=C(Cc1ccc(S(=O)(=O)N2CCOCC2)s1)Nc1ccccc1N1CCOCC1,9.0%,-8.4%,44.7µM*,-17.8,-17.3%,·
CCOc1ccccc1Nc1nnc(SCC(=O)NC(Cc2c[nH]c3ccccc23)C(=O)O)s1 (configuration not stated),-9.1%,-13.3%,39.8µM*,-10.2,-28.7%,-31.5%
Cc1ccc(-c2nnc3c4ccccc4c(C)nn23)cc1NC(=O)c1ccccc1,22.3%,·,10.2%[59 µM],·,-19.2%,-1.6%
CC(C)Oc1ccc(C(=O)Nc2nnc(C3=COCCO3)o2)cc1,34.8%,-9.1%,6.8%,-4.6,?,?
COc1cccc(C(=O)NCc2nc(-c3ccccc3)no2)c1OC,36.6%,·,0.6%[59 µM],·,-6.2%,0.0%
CCc1ccc(-n2c(=O)c3c4c(sc3n(Cc3ccccc3C#N)c2=O)CCC4)cc1,25.4%,·,-31.1%[59 µM],·,0.3%,4.5%
S=c1[nH]nc(-c2ccco2)n1-c1ccc(Cl)cc1,-7.7%,-19.0%,?,-21.8,31.6µM*,-15.3%
CCOC(=O)c1c(NC(=O)CSc2nc3ccc(C)cc3[nH]2)sc2c1CC(C)(C)NC2(C)C,-14.5%,-2.8%,44.7µM*,-0.7,?,-38.7%
Cc1ccc(C)c(CSc2nc3ncccc3[nH]2)c1,26.2%,·,-31.9%[59 µM],·,-13.9%,-8.5%
Cc1ccc(Cl)cc1N1CCN(c2cccc[n+]2C)CC1,13.4%,-5.9%,?,2.8,-2.1%,?
O=C(Cc1ccc(Br)cc1)N1CCN(C(=O)c2ccccc2)CC1,28.4%,3.6%,7.6%[2.33 µM],4.1,1.6%,6.4%
Cc1c(NC(=S)NC(=O)c2ccc(-c3ccc(Cl)cc3)o2)cccc1C(=O)O,8.6%,?,44.7µM*,-3.2,-21.7%,-26.7%
COc1cccc(CN2CCN(Cc3[nH]c4ccccc4c3C)CC2CCO)c1 (configuration not stated),2.3%,-1.4%,?,10.7,?,35.5µM*
